Where “and” joins values, the source holds several entries; their conditions need not be identical. Equal entries are not always repeated. Screen size: about 5,500 compounds; about 2,000 (36%) were called active. Another 18% or so got no clear call; they are omitted. No stated cut-off is given here; in the data, active means normalized growth mostly below about 0.91 (no sharp cut-off); inconclusive means no clear call, values can overlap the other calls; inactive means mostly above about 0.92. The list shows a part of the results.
Assay: chemical genetic growth profiling, strain panel (AID 1159580);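 further: tested at 20 µM; growth read once vehicle control cultures reached saturation at 30 °C; 1 = growth at the plate median or of vehicle wells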
Conditions: S. cerevisiae deletion strains, growth OD

Measured: normalized growth

O=C1NS(=O)(=O)c2ccccc21
inactive: locus YAL013W, strain DEP1, stronger effect = lower value 1.01 | locus YAL021C, strain ccr4, stronger effect = lower value 0.965 | locus YAL026C, strain drs2, stronger effect = lower value 1.04 | locus YAL030W, strain snc1, stronger effect = lower value 1.02 | locus YBL061C, strain skt5, stronger effect = lower value 1.03 | locus YBR009C, strain hhf1, stronger effect = lower value 1.03 | locus YBR021W, strain FUR4, stronger effect = lower value 1.02 | locus YBR023C, strain chs3, stronger effect = lower value 1.02 | locus YBR171W, strain sec66, stronger effect = lower value 1.03 | locus YBR229C, strain ROT2, stronger effect = lower value 1.01 | locus YBR231C, strain swc5, stronger effect = lower value 1.02 | locus YBR279W, strain paf1, stronger effect = lower value 1.01 | locus YCL011C, strain gbp2, stronger effect = lower value 1.02 | locus YCL016C, strain dcc1, stronger effect = lower value 0.988 | locus YCL029C, strain bik1, stronger effect = lower value 0.994 | locus YCL061C, strain MRC1, stronger effect = lower value 1.02 | locus YCL069W, strain vba3, stronger effect = lower value 1.02 | locus YCR088W, strain abp1, stronger effect = lower value 1.02 | locus YDL005C, strain med2, stronger effect = lower value 1.03 | locus YDL035C, strain GPR1, stronger effect = lower value 0.994 | locus YDL040C, strain nat1, stronger effect = lower value 1.02 | locus YDL074C, strain BRE1, stronger effect = lower value 1.01 | locus YDL101C, strain DUN1, stronger effect = lower value 1.01 | locus YDL134C, strain PPH21, stronger effect = lower value 1 | locus YDL185W, strain tfp1, stronger effect = lower value 0.994 | locus YDL192W, strain arf1, stronger effect = lower value 1 | locus YDR001C, strain nth1, stronger effect = lower value 1.01 | locus YDR069C, strain doa4, stronger effect = lower value 1.04 | locus YDR101C, strain arx1, stronger effect = lower value 0.983 | locus YDR137W, strain rgp1, stronger effect = lower value 1.03 | locus YDR159W, strain sac3, stronger effect = lower value 1.11 | locus YDR162C, strain NBP2, stronger effect = lower value 0.998 | locus YDR195W, strain ref2 0.993 | locus YDR297W, strain sur2, stronger effect = lower value 1.02 | locus YDR318W, strain mcm21, stronger effect = lower value 0.979 | locus YDR334W, strain swr1, stronger effect = lower value 1.02 | locus YDR335W, strain msn5, stronger effect = lower value 1.01 | locus YDR388W, stronger effect = lower value 0.991 | locus YDR392W, strain spt3, stronger effect = lower value 0.957 | locus YDR502C, strain sam2, stronger effect = lower value 0.995 | locus YEL003W, strain gim4, stronger effect = lower value 1.03 | locus YEL037C, strain rad23, stronger effect = lower value 1.01 | locus YEL061C, strain CIN8 (second series), stronger effect = lower value 1.02 | locus YEL061C, strain CIN8, stronger effect = lower value 1.01 | locus YER015W, strain faa2, stronger effect = lower value 1.02 | locus YER016W, strain bim1, stronger effect = lower value 1.02 | locus YER110C, stronger effect = lower value 0.987 | locus YER111C, strain swi4, stronger effect = lower value 1.02 | locus YER155C, strain BEM2 (second series), stronger effect = lower value 1.07 | locus YER155C, strain BEM2, stronger effect = lower value 0.997 | locus YER167W, strain BCK2, stronger effect = lower value 1 | locus YFR010W, strain ubp6, stronger effect = lower value 1.03 | locus YGL078C, strain dbp3, stronger effect = lower value 1 | locus YGL086W, strain mad1, stronger effect = lower value 0.998 | locus YGL167C, strain pmr1, stronger effect = lower value 1.02 | locus YGL173C, strain kem1, stronger effect = lower value 1.06 | locus YGL227W, strain vid30, stronger effect = lower value 1.02 | locus YGL240W, strain doc1, stronger effect = lower value 1.05 | locus YGL248W, strain PDE1, stronger effect = lower value 1.03 | locus YGL253W, strain hxk2, stronger effect = lower value 1.05 | locus YGR078C, strain PAC10, stronger effect = lower value 1.05 | locus YGR135W, strain pre9, stronger effect = lower value 0.984 | locus YGR252W, strain gcn5, stronger effect = lower value 0.976 | locus YHR013C, strain ard1, stronger effect = lower value 1.02 | locus YHR027C, strain rpn1, stronger effect = lower value 1.05 | locus YHR030C, strain SLT2, stronger effect = lower value 1 and 0.989 | locus YHR079C, strain IRE1 (second series), stronger effect = lower value 0.984 | locus YHR079C, strain IRE1, stronger effect = lower value 0.984 | locus YHR094C, strain hxt1, stronger effect = lower value 0.988 | locus YHR129C, strain ARP1, stronger effect = lower value 1.02 | locus YHR142W, strain chs7, stronger effect = lower value 1.03 | locus YHR200W, strain rpn10, stronger effect = lower value 0.991 | locus YIL066C, strain RNR3, stronger effect = lower value 1.02 | locus YIL073C, strain SPO22, stronger effect = lower value 0.958 | locus YIL125W, strain kgd1, stronger effect = lower value 0.989 | locus YIR030C, strain dcg1, stronger effect = lower value 0.998 | locus YJL092W, strain hpr5, stronger effect = lower value 1.02 | locus YJL095W, strain BCK1 (second series), stronger effect = lower value 1.02 | locus YJL095W, strain BCK1, stronger effect = lower value 1.04 and 0.999 | locus YJL115W, strain asf1, stronger effect = lower value 1.02 | locus YJL129C, strain trk1, stronger effect = lower value 1.04 | locus YJL134W, strain LCB3, stronger effect = lower value 0.999 | locus YJL154C, strain vps35, stronger effect = lower value 1.02 | locus YJL164C, strain tpk1, stronger effect = lower value 0.993 | locus YJL166W, strain qcr8, stronger effect = lower value 1.04 | locus YJL168C, strain set2, stronger effect = lower value 0.984 | locus YJL187C, strain SWE1 (second series), stronger effect = lower value 1.03 | locus YJR043C, strain POL32, stronger effect = lower value 0.977

Source: PubChem BioAssay AID1159580 (chemical genetic matrix, 2015)
